# Data reported in PubChem BioAssay (NCATS).
# Records with an inconclusive call do not appear. The source made the active and inactive calls. Unless noted, calls come from the whole dose curve; as a rule, active = well fitted curve in the direction sought with a large enough effect; inconclusive = small, poorly fitted or top-dose-only effect, or another doubt; inactive = no such curve, though single readings can be large; an effect the other way counts as inactive or inconclusive.
# Assays:
# [1] = target: DNA dC->dU-editing enzyme APOBEC-3G (Homo sapiens) (UniProt Q9HC16); experiment: qHTS for inhibitors of Vif-A3G interactions: Validation (AID 588379); conditions: Vif-A3G protein interaction assay; series mostly up to 46.1 µM; note: 0% is about no effect
# How it was run: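 Yellow fluorescence (Ex 488, Em 500-530) of Vif-coexpressing HeLa A3G-eYFP cells, scanned by Acumen cytometer, reports blocked A3G degradation. Cells plated at 700/well overnight at 37 deg C before compound addition, then a further overnight compound incubation at 37 deg C.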
# [2] = target: Cytochrome P450 2D6 (Homo sapiens) (UniProt P10635); experiment: qHTS Assay for Inhibitors and Substrates of Cytochrome P450 2D6 (AID 891); conditions: recombinant CYP2D6, luciferin-ME EGE luminescence; series mostly up to 57.1 µM; note: potency is the fitted concentration of half-maximal effect; nearly all actives have a fitted effect of over 60% in size
# How it was run: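 Luminescent read-out of luciferin formed by 5 nM human CYP2D6 demethylating 30 uM Luciferin-ME EGE (Km level) over 60 min at room temperature after NADPH regeneration addition. Data normalized to full inhibition by 1.43 uM quinidine.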
# [3] = qHTS Assay for Identifying Gametocytocidal Compounds (AID 743244); note: potency is the fitted concentration of half-maximal effect; conditions: P. falciparum 3D7 stage III-V gametocytes, alamarBlue, 72 h; max response: stronger effect = lower value
# How it was run: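 Stage III-V P. falciparum 3D7 gametocytes, 20,000 per well, were exposed to compounds for 72 h at 37C, 5% CO2. AlamarBlue was then added for 24 h and viability was read as fluorescence at Ex 525/Em 598 nm.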
# [4] = target: Lysosomal acid glucosylceramidase (Homo sapiens) (UniProt P04062); experiment: Glucocerebrosidase-p2 (AID 348; in the data active = potency below about 10 µM; note: potency is the fitted concentration of half-maximal effect); conditions: purified GBA, blue fluorogenic substrate, 40 min
# How it was run: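 Normal human glucocerebrosidase (0.2 nM) with blue fluorogenic substrate (80 uM final) in citrate/phosphate pH 5.9 with 10mM sodium taurocholate, 0.01% tween-20; 40 min RT, NaOH/glycine stop; fluorescence Ex 365/Em 440; AC50 from a titration from 0.6 nM upwards.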
# [5] = qHTS Assay for Identification of Small Molecule Agonists for Hypoxia Response Element Signaling Pathway (AID 914; active = well fitted activation curve with a large enough effect in the signal ratio, with a control signal flat, not every such curve was filed as active; the % refers to the signal ratio; note: % of control where 0% means no effect); conditions: ME-180 (cervical carcinoma) HRE-bla reporter, beta-lactamase ratio, CoCl2, 17 h; activation: stronger effect = higher value
# How it was run: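 HRE-bla ME-180 cells with beta-lactamase reporter under hypoxia response element, compounds with EC50 CoCl2 for 17 hours at 37 C. CCF4 substrate, 460nm/530nm emission ratio gave %Activity; AC50 from titration series.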
# [6] = target: Cytochrome P450 2C19 (Homo sapiens) (UniProt P33261); experiment: qHTS Assay for Inhibitors and Substrates of Cytochrome P450 2C19 (AID 899); conditions: recombinant CYP2C19, luciferin-H EGE luminescence; series mostly up to 57.1 µM; note: nearly all actives have a fitted effect of over 60% in size; note: potency is the fitted concentration of half-maximal effect
# How it was run: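 Luminescence readout of luciferin formed from 10uM Luciferin-H EGE (KM level) by 5 nM CYP2C19 in 50mM KPO4. 60 min NADPH-driven reaction at 37C after 10 min compound preincubation; data scaled to 57uM ketoconazole inhibition.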
# [7] = qHTS profiling of the MIPE4 collection as inhibitors of Plasmodium falciparum (3D7) proliferation (AID 743344; call rule not given here;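 note: scaled between DMSO vehicle wells and 0.29 µM artemisinin as full inhibition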); conditions: P. falciparum 3D7 in erythrocytes, SYBR Green DNA fluorescence, 72 h; at 28.5 µM (top of the series)
# How it was run: (§1)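 Parasite DNA was quantified by SYBR Green I fluorescence (ex 485, em 535 nm) after overnight lysis in saponin/Triton buffer at room temperature. Cultures at 0.3% parasitemia and 2.5% hematocrit were first exposed to compound for 72 h at 37 C; signals were normalised to artemisinin (0.29 uM) and vehicle wells.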
# [8] = qHTS profiling of the MIPE4 collection as inhibitors of Plasmodium falciparum (DD2) proliferation (AID 743345; call rule not given here); conditions: P. falciparum Dd2 in erythrocytes, SYBR Green DNA, 72 h; at 28.5 µM (top of the series)
# How it was run: as §1
# [9] = qHTS profiling of the MIPE4 collection as inhibitors of Plasmodium falciparum (DD2) proliferation (Rep 2) (AID 743346; call rule not given here); conditions: P. falciparum Dd2 in erythrocytes, SYBR Green DNA, 72 h; at 28.5 µM (top of the series)
# How it was run: as §1
# [10] = qHTS profiling of the MIPE4 collection as inhibitors of Plasmodium falciparum (HB3) proliferation (AID 743347; call rule not given here;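 note: plate controls were DMSO vehicle wells for no effect and artemisinin wells for full effect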); conditions: P. falciparum HB3 in erythrocytes, SYBR Green DNA, 72 h; at 28.5 µM (top of the series)
# How it was run: as §1
# Cytochrome P450 2C19 (Homo sapiens), sequence (P33261 whole entry, looked up): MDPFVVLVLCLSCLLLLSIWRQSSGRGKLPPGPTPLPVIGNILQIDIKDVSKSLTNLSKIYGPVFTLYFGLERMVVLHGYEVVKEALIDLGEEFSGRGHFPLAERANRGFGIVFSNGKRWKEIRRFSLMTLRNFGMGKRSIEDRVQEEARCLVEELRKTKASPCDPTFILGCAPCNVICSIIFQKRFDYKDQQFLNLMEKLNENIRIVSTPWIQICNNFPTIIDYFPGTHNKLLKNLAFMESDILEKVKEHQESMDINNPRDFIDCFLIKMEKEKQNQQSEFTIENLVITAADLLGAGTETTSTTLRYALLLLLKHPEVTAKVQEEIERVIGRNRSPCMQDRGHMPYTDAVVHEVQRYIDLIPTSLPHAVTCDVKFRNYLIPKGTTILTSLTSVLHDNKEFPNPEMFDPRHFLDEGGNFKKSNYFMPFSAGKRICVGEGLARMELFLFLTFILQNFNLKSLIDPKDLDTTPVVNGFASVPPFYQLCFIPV
# Lysosomal acid glucosylceramidase (Homo sapiens), sequence (P04062 whole entry, looked up): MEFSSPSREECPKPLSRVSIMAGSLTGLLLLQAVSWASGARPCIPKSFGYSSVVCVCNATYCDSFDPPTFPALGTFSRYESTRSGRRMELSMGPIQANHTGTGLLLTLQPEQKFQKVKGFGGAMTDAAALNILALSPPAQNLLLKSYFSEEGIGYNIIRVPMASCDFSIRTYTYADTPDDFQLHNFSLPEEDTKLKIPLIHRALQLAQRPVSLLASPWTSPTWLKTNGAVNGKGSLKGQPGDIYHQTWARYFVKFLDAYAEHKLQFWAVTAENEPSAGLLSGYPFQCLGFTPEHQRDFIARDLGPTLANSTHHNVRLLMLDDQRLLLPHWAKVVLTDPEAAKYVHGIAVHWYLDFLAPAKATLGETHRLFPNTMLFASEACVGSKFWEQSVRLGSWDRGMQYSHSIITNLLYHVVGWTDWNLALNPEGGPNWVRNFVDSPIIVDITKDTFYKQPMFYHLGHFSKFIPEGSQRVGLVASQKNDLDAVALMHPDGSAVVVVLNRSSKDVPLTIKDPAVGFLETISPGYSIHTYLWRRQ
# Cytochrome P450 2D6 (Homo sapiens), sequence (P10635 whole entry, looked up): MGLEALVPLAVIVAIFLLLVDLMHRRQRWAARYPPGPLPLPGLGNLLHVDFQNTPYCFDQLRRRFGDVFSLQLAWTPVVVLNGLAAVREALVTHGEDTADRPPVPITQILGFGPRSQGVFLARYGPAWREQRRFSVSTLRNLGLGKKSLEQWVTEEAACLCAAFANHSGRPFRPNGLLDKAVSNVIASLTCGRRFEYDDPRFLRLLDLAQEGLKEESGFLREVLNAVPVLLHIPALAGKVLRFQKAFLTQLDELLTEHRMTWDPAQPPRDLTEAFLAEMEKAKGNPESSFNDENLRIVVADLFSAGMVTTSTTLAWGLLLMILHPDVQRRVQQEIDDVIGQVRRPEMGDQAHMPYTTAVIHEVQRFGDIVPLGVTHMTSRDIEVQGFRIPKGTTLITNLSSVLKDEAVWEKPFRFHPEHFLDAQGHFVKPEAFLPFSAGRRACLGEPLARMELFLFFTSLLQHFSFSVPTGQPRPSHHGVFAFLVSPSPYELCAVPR
# DNA dC->dU-editing enzyme APOBEC-3G (Homo sapiens), sequence (Q9HC16 whole entry, looked up): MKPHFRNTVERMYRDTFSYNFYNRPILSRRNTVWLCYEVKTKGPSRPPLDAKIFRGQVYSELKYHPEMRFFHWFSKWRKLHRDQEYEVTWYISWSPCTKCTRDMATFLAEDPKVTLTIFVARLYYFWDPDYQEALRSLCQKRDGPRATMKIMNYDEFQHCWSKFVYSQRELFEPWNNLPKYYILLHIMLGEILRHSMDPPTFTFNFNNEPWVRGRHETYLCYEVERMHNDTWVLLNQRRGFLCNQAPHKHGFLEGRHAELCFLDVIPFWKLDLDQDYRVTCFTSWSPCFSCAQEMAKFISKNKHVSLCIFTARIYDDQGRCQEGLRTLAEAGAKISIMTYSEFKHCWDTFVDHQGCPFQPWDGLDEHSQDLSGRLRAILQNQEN
smiles,measurement,setting,value
COc1c2ccoc2cc2oc(=O)ccc12,outcome,[1],inactive
CN1CC[C@H](CN2c3ccccc3Sc3ccccc32)C1,Potency,[2],0.126 µM (active)
same,Potency,[3],18.7 µM (active)
COc1ccccc1CNc1nc(-c2ccc(C(=O)N(C)C)cc2)nc2ccccc12,Potency,[4],> 11.4 µM (inactive)
same,activation,[5],25.3% (inactive)
COc1ccc2[nH]cc(CCNc3ncncc3-c3ccccc3C(F)(F)F)c2c1,Potency,[4],> 11.4 µM (inactive)
same,Potency,[2],2 µM (active)
same,Potency,[6],0.251 µM (active)
COc1cccc(Cn2c(=O)cnc3cnc(N(C)C)nc32)c1,Potency,[4],> 11.4 µM (inactive)
same,Potency,[6],2.51 µM (active)
CNc1ncncc1-c1ccccc1CN(C)C,Potency,[6],inactive
CN(C)C(=O)c1ccc(-c2ccc3ncnc(Nc4ccc(F)cc4)c3c2)cc1,activation,[5],7.84% (inactive)
CC(C)=CCCC(C)CCO (configuration not stated),outcome,[1],inactive
Nc1cccc(-c2csc(NC(=O)CCCCCCC(=O)NO)n2)c1,"parasite growth, % of DMSO control",[7],5.04%
same,"parasite growth remaining, % of DMSO control (lower = more inhibition)",[8],7.08%
same,"parasite growth, % of control (lower = inhibition)",[9],11.6%
same,"growth, % of control",[10],8.11%
